Experimental data as given in PubChem BioAssay (NCI).
About 79,000 compounds went through this panel and 15% of them were active in at least one assay; those are over-represented in the sample as a whole. A number with no mark means an inactive call. Activity calls are given as the source filed them. Cut-off read from the data, not from the text of the source: active = growth inhibition above about 70%; inactive = the rest.

Legend:
[1] = NCI Yeast Anticancer Drug Screen. Data for the rad50 strain (AID 155);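 note: 0% = growth of vehicle-only cultures of the same strain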; settings: S. cerevisiae rad50 strain growth inhibition; at 50.0 µM; hits give high values
Procedure, shortened: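 Readout: growth inhibition relative to vehicle-treated cultures. Compound exposure was carried out in a genetically defined yeast strain deficient in DNA damage repair.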

[2] = NCI Yeast Anticancer Drug Screen. Data for the mec2-1 strain (AID 157); settings: S. cerevisiae mec2-1 strain, at 50.0 µM, hits give high values
Procedure, shortened: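 Each compound was tested on mec2-1 yeast, a strain altered in DNA damage repair or cell cycle control. Growth inhibition is reported relative to vehicle.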

[3] = NCI Yeast Anticancer Drug Screen. Data for the sgs1 mgt1 strain (AID 161);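 note: 0% = growth of cultures given vehicle only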; settings: S. cerevisiae sgs1 mgt1 strain, at 50.0 µM, hits give high values
Procedure, shortened: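 Genetically altered yeast, compound exposure, growth inhibition relative to vehicle.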

[4] = NCI Yeast Anticancer Drug Screen. Data for the cln2 rad14 strain (AID 165);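 note: 0% = growth equal to vehicle treated cultures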; settings: S. cerevisiae cln2 rad14 strain, at 50.0 µM, hits give high values
Procedure, shortened: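 Test compounds were added to cln2 rad14 yeast cultures; inhibition of growth was then determined by comparison with vehicle treatment.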

[5] = NCI Yeast Anticancer Drug Screen. Data for the bub3 strain (AID 167); settings: S. cerevisiae bub3 mutant strain, at 50.0 µM, hits give high values
Procedure, shortened: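 Readout: yeast growth inhibition, expressed relative to vehicle-only wells. The test organism is a mutant strain from a panel with lesions in DNA repair or checkpoint genes.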

[6] = NCI Yeast Anticancer Drug Screen. Data for the mlh1 rad18 strain (AID 175); settings: S. cerevisiae mlh1 rad18 strain growth inhibition; at 50.0 µM; hits give high values
Procedure, shortened: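 Inhibition values reflect reduced growth of mutant yeast versus vehicle-treated controls following compound exposure; the mutations affect DNA damage repair.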

## Cc1cccc(Cl)c1NC(=O)N(C)c1ccccc1
[1]
  growth inhibition: 8.95%
[2]
  growth inhibition: -11.9%
[3]
  growth inhibition: 14.2%
[4]
  growth inhibition: 23.4%
[5]
  growth inhibition: 23.9%
[6]
  growth inhibition: 11.7%

## Cc1cc(Cl)nc2ccc([N+](=O)[O-])cc12
[1]
  growth inhibition: 5.35%
[2]
  growth inhibition: 6.3%
[3]
  growth inhibition: -5.35%
[4]
  growth inhibition: -18.1%
[5]
  growth inhibition: 14.2%
[6]
  growth inhibition: 5.5%

## O=C1c2ccccc2C(=O)C2C1C1C(=O)c3ccccc3C(=O)C21 (stereo unspecified)
[1]
  growth inhibition: -14.6%
[2]
  growth inhibition: -1.5%
[3]
  growth inhibition: 2.45%
[4]
  growth inhibition: -20.2%
[5]
  growth inhibition: -8.6%
[6]
  growth inhibition: 24.6%

## Nc1ccc(S(=O)(=O)N/N=C/c2ccco2)cc1
[1]
  growth inhibition: 27.1%
[2]
  growth inhibition: -25.1%
[3]
  growth inhibition: 2.8%
[4]
  growth inhibition: 1.6%
[5]
  growth inhibition: -50.5%
[6]
  growth inhibition: -15.1%

## NCC(O)c1cc(I)c(Oc2ccc(O)cc2)c(I)c1 (stereo unspecified)
[1]
  growth inhibition: 7.65%
[2]
  growth inhibition: -19.8%
[3]
  growth inhibition: -22.6%
[4]
  growth inhibition: 12.3%
[5]
  growth inhibition: -1.35%
[6]
  growth inhibition: -11.5%

## O=C(CBr)Nc1ccccc1[N+](=O)[O-]
[1]
  growth inhibition: 8.3%
[2]
  growth inhibition: -1.35%
[3]
  growth inhibition: 5.8%
[4]
  growth inhibition: 0.4%
[5]
  growth inhibition: 6.05%
[6]
  growth inhibition: -5.4%

## CCCCOc1ccc([N+](=O)[O-])cn1
[1]
  growth inhibition: 20.8%
[2]
  growth inhibition: -14.6%
[3]
  growth inhibition: 3.15%
[4]
  growth inhibition: 26.1%
[5]
  growth inhibition: -7.6%
[6]
  growth inhibition: 9.15%

## CCC(=O)C1CCCCN1 (stereo unspecified)
[1]
  growth inhibition: 10.7%
[2]
  growth inhibition: 17.1%
[3]
  growth inhibition: -11.1%
[4]
  growth inhibition: -48.4%
[5]
  growth inhibition: -3.15%
[6]
  growth inhibition: 3%

## c1ccc2cc(N=Nc3cccc4ccccc34)ccc2c1
[1]
  growth inhibition: -10.5%
[2]
  growth inhibition: -17.9%
[3]
  growth inhibition: 1.15%
[4]
  growth inhibition: -19%
[5]
  growth inhibition: 1.1%
[6]
  growth inhibition: -7.75%

## Oc1cccc2c(O)cccc12
[1]
  growth inhibition: 0.55%
[2]
  growth inhibition: 22.8%
[3]
  growth inhibition: 26.4%
[4]
  growth inhibition: -9.55%
[5]
  growth inhibition: 25.5%
[6]
  growth inhibition: 32.8%

## Cc1cc(N=Nc2ccc(C(=O)Nc3ccc4cc(S(=O)(=O)O)ccc4c3)cc2)c(N)c(N=Nc2ccc(N=Nc3ccc(O)c(C(=O)O)c3)cc2)c1N
[1]
  growth inhibition: 8.2%
[2]
  growth inhibition: 29.6%
[3]
  growth inhibition: 53.8%
[4]
  growth inhibition: -21.9%
[5]
  growth inhibition: -11.3%
[6]
  growth inhibition: 44.6%

## CCCCN1C[C@H](OC(=O)CCC)[C@@H](OC(=O)CCC)[C@H](OC(=O)CCC)[C@H]1COC(=O)CCC
[1]
  growth inhibition: -18.4%
[2]
  growth inhibition: -15.7%
[3]
  growth inhibition: -11%
[4]
  growth inhibition: -5.3%
[5]
  growth inhibition: -23.9%
[6]
  growth inhibition: -15.7%

## CCNC(=O)OC1C=CS(=O)(=O)C1 (stereo unspecified)
[1]
  growth inhibition: 5.25%
[2]
  growth inhibition: -9.45%
[3]
  growth inhibition: -0.45%
[4]
  growth inhibition: -5.55%
[5]
  growth inhibition: 7.95%
[6]
  growth inhibition: -10.2%

## OC12c3ccccc3C1CCCCCCCCCC21OCCO1 (stereo unspecified)
[1]
  growth inhibition: -21.5%
[2]
  growth inhibition: -2.45%
[3]
  growth inhibition: -40.6%
[4]
  growth inhibition: 5.05%
[5]
  growth inhibition: -19.1%
[6]
  growth inhibition: -27.8%

## Oc1cccc(C(c2ccccc2)c2ccccc2)c1
[1]
  growth inhibition: -0.6%
[2]
  growth inhibition: 0.3%
[3]
  growth inhibition: -5.5%
[4]
  growth inhibition: -11.1%
[5]
  growth inhibition: -3.6%
[6]
  growth inhibition: -3.95%

## CC(=O)Oc1cc(C)c(OC(C)=O)c(C)c1C
[1]
  growth inhibition: -12.8%
[2]
  growth inhibition: -27.4%
[3]
  growth inhibition: -2.15%
[4]
  growth inhibition: -9.3%
[5]
  growth inhibition: 10.3%
[6]
  growth inhibition: 6.3%

## O/N=C(\CC(O)(C(F)(F)F)C(F)(F)F)c1cccs1
[1]
  growth inhibition: 81% (active)
[2]
  growth inhibition: 76.9% (active)
[3]
  growth inhibition: 45.6%
[4]
  growth inhibition: 87.5% (active)
[5]
  growth inhibition: 75.8% (active)
[6]
  growth inhibition: 93.5% (active)

## CSC(=S)Nc1nc2ccc(Cl)cc2s1
[1]
  growth inhibition: -1.45%
[2]
  growth inhibition: 6.75%
[3]
  growth inhibition: 15.3%
[4]
  growth inhibition: 3.15%
[5]
  growth inhibition: 17.7%
[6]
  growth inhibition: 3.2%

## Cc1cc2ncn(C3OC(CO)C(O)C3O)c2cc1C (stereo unspecified)
[1]
  growth inhibition: -2.7%
[2]
  growth inhibition: 8.35%
[3]
  growth inhibition: -8.25%
[4]
  growth inhibition: 21.5%
[5]
  growth inhibition: -8.2%
[6]
  growth inhibition: 2.65%

## Cc1ccc(C(=O)NCCN2CCCC2)c([N+](=O)[O-])c1OCc1ccccc1
[1]
  growth inhibition: 6.15%
[2]
  growth inhibition: -20%
[3]
  growth inhibition: 4.8%
[4]
  growth inhibition: -22.9%
[5]
  growth inhibition: -4.85%
[6]
  growth inhibition: -5.8%

## N#Cc1c(N)nc2c(c(-c3ccc(Cl)cc3)nn2-c2ccccc2)c1C#N
[1]
  growth inhibition: -2.45%
[2]
  growth inhibition: -17.4%
[3]
  growth inhibition: -34.8%
[4]
  growth inhibition: 11.1%
[5]
  growth inhibition: -23.9%
[6]
  growth inhibition: 6.1%

## CC(=O)Oc1c2oc3cc(O)c(O)cc3c2c(OC(C)=O)c2oc3cc(O)c(O)cc3c12
[1]
  growth inhibition: -0.4%
[2]
  growth inhibition: 0.05%
[3]
  growth inhibition: -1.15%
[4]
  growth inhibition: -5.45%
[5]
  growth inhibition: -0.8%
[6]
  growth inhibition: -29.1%

## O=[N+]([O-])c1ccc(SC2OC(CO)C(O)C(O)C2O)c([N+](=O)[O-])c1 (stereo unspecified)
[1]
  growth inhibition: 2.05%
[2]
  growth inhibition: 29.4%
[3]
  growth inhibition: 3.95%
[4]
  growth inhibition: -14.2%
[5]
  growth inhibition: -5.35%
[6]
  growth inhibition: 20.8%

## CCOC(=O)c1ccccc1C(=O)c1ccccc1O
[1]
  growth inhibition: -5.8%
[2]
  growth inhibition: -18%
[3]
  growth inhibition: -1.6%
[4]
  growth inhibition: -0.45%
[5]
  growth inhibition: -5.45%
[6]
  growth inhibition: 18.4%

## CCc1nc2cc(F)ccc2[nH]c1=O
[1]
  growth inhibition: 17.3%
[2]
  growth inhibition: 24.2%
[3]
  growth inhibition: 28.9%
[4]
  growth inhibition: 21.4%
[5]
  growth inhibition: 40.9%
[6]
  growth inhibition: -7.55%

## CC(=O)c1cc2ccccc2o1
[1]
  growth inhibition: 17.6%
[2]
  growth inhibition: 1.4%
[3]
  growth inhibition: -4%
[4]
  growth inhibition: 0.05%
[5]
  growth inhibition: -6.7%
[6]
  growth inhibition: 4.6%

## COc1ccc(/C=N/NC(N)=S)cc1
[1]
  growth inhibition: 24.1%
[2]
  growth inhibition: 14.6%
[3]
  growth inhibition: 28.6%
[4]
  growth inhibition: -13%
[5]
  growth inhibition: 12.8%
[6]
  growth inhibition: 46.6%

## COc1cc(/C=C/C(=O)c2ccccc2O)cc(OC)c1OC
[1]
  growth inhibition: -1%
[2]
  growth inhibition: -17.1%
[3]
  growth inhibition: 16.4%
[4]
  growth inhibition: -6.35%
[5]
  growth inhibition: -9.15%
[6]
  growth inhibition: 13.8%

## COc1ccc(CCNC(=O)Cc2ccc(Cl)cc2)cc1OC
[1]
  growth inhibition: 3.65%
[2]
  growth inhibition: -4.65%
[3]
  growth inhibition: -9.7%
[4]
  growth inhibition: 4.2%
[5]
  growth inhibition: -5.75%
[6]
  growth inhibition: 0.2%

## O=C(OCCN=c1c2ccccc2ccc2ccccc12)c1cc([N+](=O)[O-])cc([N+](=O)[O-])c1
[1]
  growth inhibition: 13.1%
[2]
  growth inhibition: 4.75%
[3]
  growth inhibition: 34.3%
[4]
  growth inhibition: 21%
[5]
  growth inhibition: 13.6%
[6]
  growth inhibition: 39.8%

## CC(C)OC(CCC#N)c1ccccc1 (stereo unspecified)
[1]
  growth inhibition: -20.1%
[2]
  growth inhibition: -48.6%
[3]
  growth inhibition: -33.3%
[4]
  growth inhibition: -8.3%
[5]
  growth inhibition: -32.9%
[6]
  growth inhibition: -34.1%

## O=[N+]([O-])c1cccc(OCC2CO2)c1 (stereo unspecified)
[1]
  growth inhibition: 9%
[2]
  growth inhibition: -23.8%
[3]
  growth inhibition: -0.75%
[4]
  growth inhibition: -13.2%
[5]
  growth inhibition: -2.1%
[6]
  growth inhibition: 34.5%

## Cc1c(C)c(C)c(CCl)c(CCl)c1C
[1]
  growth inhibition: 36.1%
[2]
  growth inhibition: 16.9%
[3]
  growth inhibition: 31.9%
[4]
  growth inhibition: 10.4%
[5]
  growth inhibition: 8.3%
[6]
  growth inhibition: 24.6%

## CC(C)CN(CC#N)CC(C)C
[1]
  growth inhibition: -31.8%
[2]
  growth inhibition: -26.9%
[3]
  growth inhibition: -34.5%
[4]
  growth inhibition: 15.1%
[5]
  growth inhibition: -49.1%
[6]
  growth inhibition: -50%

## O=C(CC(=O)N1N=C(N(c2ccccc2)c2ccccc2)CC1c1ccccc1)Nc1ccccc1 (stereo unspecified)
[1]
  growth inhibition: 17.1%
[2]
  growth inhibition: 6.4%
[3]
  growth inhibition: -2.1%
[4]
  growth inhibition: 8.3%
[5]
  growth inhibition: -0.35%
[6]
  growth inhibition: 0.1%

## O=C(O)CCc1cccc2ccccc12
[1]
  growth inhibition: 30.1%
[2]
  growth inhibition: 10.8%
[3]
  growth inhibition: 32.7%
[4]
  growth inhibition: 14.4%
[5]
  growth inhibition: 3.35%
[6]
  growth inhibition: 35.3%
